Experimental data taken from PubChem BioAssay.
Results with a measured potency or affinity are listed apart. Results filed as inconclusive are left out. Calls of active or inactive are those of the source.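 How the source made its calls, unless noted: active means fitted dose curve reaches 40% lysis signal rise at or below the highest valid concentration tested for that sample; inconclusive means flat fit between 30% and 70%, or poor curve fit; inactive means signal falls, stays flat within 30%, or no crossing.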

Experiments:
[1] = fungal growth arrest, C. neoformans – Alamar Blue, cherry-picks, dose response (AID 686998;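 active means falling signal with fitted half-maximal potency no higher than twice the top valid tested dose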)
[2] = C. neoformans lysis by adenylate kinase leakage – AK release luminescence, cherry-picks, dose response (AID 687000);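 further: luminescent detection of adenylate kinase leaking from lysed yeast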
[3] = viability loss in HepG2 hepatoma cells – cell-based, cherry-picks, set 2, cytotoxicity control, dose response (AID 687002;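 active means a dose-response fit showing signal loss, with half-maximal concentration no higher than twice the top tested dose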)
[4] = viability loss in HeLa cells – cell-based, ATP luminescence, cherry-pick samples, cytotoxicity control, dose response (AID 687004;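 active means a fitted half-maximal concentration no higher than twice the top valid tested dose, with signal falling as cells die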)

Measured: outcome

Cc1cccc(C)c1NC(=O)CN1CCCC1
inactive: all assays above

C[C@@H]1CCCCO[C@@H](CN(C)S(=O)(=O)c2ccccc2)[C@H](C)CN([C@@H](C)CO)C(=O)c2cc(NC(=O)Nc3ccc(F)cc3)ccc2O1
inactive: all assays above

CNC(=O)CSc1ncnc2c1cnn2-c1ccccc1
inactive: all assays above

CCCNC(=O)Nc1ccc2c(c1)C(=O)N(C)C[C@H](OC)[C@@H](C)CN(Cc1cccnc1)[C@H](C)CO2
inactive: all assays above

C[C@H](CO)N1C[C@H](C)[C@@H](CN(C)C(=O)Nc2ccc(F)cc2)Oc2c(NS(=O)(=O)c3ccccc3)cccc2C1=O
inactive: all assays above

CC(C)NC(=O)Nc1cccc2c1O[C@@H](CN(C)C(=O)Nc1ccccc1)[C@@H](C)CN([C@@H](C)CO)C2=O
inactive: all assays above

CC(C)NC(=O)Nc1ccc2c(c1)C(=O)N([C@@H](C)CO)C[C@@H](C)[C@H](CN(C)C(=O)Cc1ccccc1)OCCCC[C@@H](C)O2
inactive: all assays above

CN1C(=O)c2cc(NS(C)(=O)=O)ccc2OC[C@@H]2O[C@@H](CC(=O)O)CC[C@@H]21
inactive: all assays above

C/C=C/c1ccc([C@@H]2[C@@H](CNC(=O)c3ccccc3)N(C(C)=O)[C@H]2CO)cc1
inactive: all assays above
